Several values for one entry are separate records, joined by “and”; a condition that tells them apart may be missing. Identical values can stand only once. Inconclusive results are not listed. Some structures have more than one record in an assay (separate samples or runs), and their calls can disagree. Activity calls are given as the source filed them. The call rests on the fitted dose curve; in most records, active means well fitted cell-killing curve with a large enough effect in the repeat runs; inconclusive means weak or mixed curves; inactive means no such curve, though single readings can be large or run the other way.
Experiment: qHTS assay for identifying genotoxic compounds that show differential cytotoxicity against isogenic chicken DT40 cell lines with known DNA damage response pathways - Rad54/Ku70 mutant cell line (AID 743015); further: nearly all actives have a fitted effect of over 60% in size
Conditions: DT40 Rad54/Ku70 mutant viability, CellTiter-Glo, 40 h; series mostly up to 66.8 µM; activity change, negative = cytotoxicity: at the top concentration
On the % scale 0 is the no-effect control and ±100 the full control effect; potency means the concentration at half of the fitted maximal effect.

| Compound | activity change, negative = cytotoxicity | Potency |
| --- | --- | --- |
| C=C1c2cccc(O)c2C(O)=C2C(=O)[C@]3(O)C(O)=C(C(N)=O)C(=O)[C@@H](N(C)C)[C@@H]3[C@@H](O)[C@H]12 | 1.08% [at 30.7 µM] (inactive) | – |
| Cc1ccco1 | -1.73% (inactive) | – |
| CC=C(Cl)Cl | -0.828% (inactive) | – |
| O=c1[nH]ncc2ccccc12 | 16.5% (inactive) | – |
| NC1[C@H]2CN(c3nc4c(cc3F)c(=O)c(C(=O)O)cn4-c3ccc(F)cc3F)C[C@@H]12 (stereo partly specified) | – | 7.5 µM (active) |
| C=Cc1ccc(S(=O)(=O)O)cc1 | – | inactive and 2.17 µM (active) |
| CC[C@]1(O)C[C@H]2CN(CCc3c([nH]c4ccccc34)[C@@](C(=O)OC)(c3cc4c(cc3OC)N(C=O)[C@H]3[C@@](O)(C(=O)OC)[C@H](OC(C)=O)[C@]5(CC)C=CCN6CC[C@]43[C@@H]65)C2)C1 | – | 0.0106 µM (active) |
| CC(C)COCC(CN(Cc1ccccc1)c1ccccc1)N1CCCC1 (stereo unspecified) | – | 7.5 µM (active) |

Experiment: qHTS assay to identify small molecule antagonists of the androgen receptor (AR) signaling pathway - cell viability counter screen (AID 743033; further: nearly all actives have a fitted effect of over 45% in size)
Conditions: AR-bla HEK293 viability, CellTiter-Glo luminescence, 16 h; series mostly up to 58.5 µM; activity change, negative = cytotoxicity: at the top concentration

| Compound | Potency | activity change, negative = cytotoxicity |
| --- | --- | --- |
| Oc1ccc(Cl)c2cccnc12 | 13.4 µM (active) | – |
| Cc1ccccc1S | – | -0.123% (inactive) |
| CC(CO)CO | – | -2.58% [at 78.9 µM] (inactive) |
| COc1ncnc(NS(=O)(=O)c2ccc(N)cc2)c1OC | – | -1.16% (inactive) |
| Cc1cc(C)cc(N)c1 | – | 1.58% [at 78.9 µM] (inactive) |
| CC(C)c1nc(CN(C)C(=O)N[C@H](C(=O)N[C@@H](Cc2ccccc2)C[C@H](O)[C@H](Cc2ccccc2)NC(=O)OCc2cncs2)C(C)C)cs1 | inactive | – |
| COC(=O)CCS | – | -1.67% (inactive) |
| NC(=O)c1ccncc1 | – | 0.0718% [at 78.9 µM] (inactive) |
| Cc1cscn1 | – | 2.54% (inactive) |
| C=C(C)[C@@H]1CCC2=CCC[C@@H](C)[C@]2(C)C1 | – | -9.17% (inactive) |
| CCC1CO1 (stereo unspecified) | – | -0.557% (inactive) |
| COc1cc(C(=O)NC2CCN(C)CC2)ccc1Nc1ncc2c(n1)N(C1CCCC1)CC(F)(F)C(=O)N2C | 15.9 µM (active) | – |
| O=C(OC(=O)c1ccccc1)c1ccccc1 | – | 1.56% [at 78.9 µM] (inactive) |
| CCC(C)COC(C)=O (stereo unspecified) | – | -0.586% (inactive) |
| CCCCCCCCCI | – | -8.22% [at 78.9 µM] (inactive) |
| C[C@]1(Cn2ccnn2)[C@H](C(=O)O)N2C(=O)C[C@H]2S1(=O)=O | – | 17.4% (inactive) |
| CC1CC(C)C(=O)C1=O (stereo unspecified) | – | 4.92% (inactive) |
| CCCC(=O)C(=O)O | – | -2.55% (inactive) |
| C1COC1 | – | 1.15% (inactive) |
| O=C(/C=C/c1ccccc1)OCCc1ccccc1 | – | 0.287% (inactive) |
| Cc1c(C)c2c(c(C)c1OC(=O)CCC(=O)OCCO)CC[C@@](C)(CCC[C@H](C)CCC[C@H](C)CCCC(C)C)O2 | – | -23.8% (inactive) |
| C=C1c2cccc(O)c2C(O)=C2C(=O)[C@]3(O)C(O)=C(C(N)=O)C(=O)[C@@H](N(C)C)[C@@H]3[C@@H](O)[C@H]12 | – | -0.0845% [at 27 µM] (inactive) |
| Cc1ccco1 | – | 5.4% (inactive) |
| CC=C(Cl)Cl | – | 0.233% (inactive) |
| NC1[C@H]2CN(c3nc4c(cc3F)c(=O)c(C(=O)O)cn4-c3ccc(F)cc3F)C[C@@H]12 (stereo partly specified) | – | -23.1% (inactive) |
| C=Cc1ccc(S(=O)(=O)O)cc1 | – | 0.792% (inactive) |
| CC[C@]1(O)C[C@H]2CN(CCc3c([nH]c4ccccc34)[C@@](C(=O)OC)(c3cc4c(cc3OC)N(C=O)[C@H]3[C@@](O)(C(=O)OC)[C@H](OC(C)=O)[C@]5(CC)C=CCN6CC[C@]43[C@@H]65)C2)C1 | – | -18.3% (inactive) |
| CC(C)COCC(CN(Cc1ccccc1)c1ccccc1)N1CCCC1 (stereo unspecified) | – | 2.92% (inactive) |
